Screens from PubChem BioAssay.
NOMO-1 viab – STK33 inhibitor candidate reducing NOMO-1 cell viability | NOMO-1 AML viability, CellTiter-Glo luminescence, 72 h | inhibition, % (no concentration beside the values) | 7.5% of 37,000 active; in the data active means inhibition above about 80%; inconclusive means no clear call, values can overlap the other calls
PD-1 reverse act – activators reversing PD-1 mediated T-cell inhibition. primary human CD4 T cells, PD-L1 beads, CellTiter-Glo 96 h. activation, % (concentration not given with the values). 29,000 tested, under 10 active. AID 2316; call rule not given here;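 further: 0% = median vehicle wells and 100% = positive control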
U2OS ROS induce – inducers of reactive oxygen species in cancer cells | U2OS ROS induction, H2DCF-DA fluorescence | ROS induction (% of piperlongumine), % at 10 µM | 2% of 46,000 active; in the data active means ROS induction above about 79%, passing the limit was not always enough; inconclusive means no clear call, values can overlap the other calls;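 further: 0% = DMSO vehicle median and 100% = reference compound median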
Starred values were filed as active, the others as inactive; ? = inconclusive; · = not tested or not shown. Many of the other results were omitted from the sample, so hits are more common in it than they were.

SMILES | NOMO-1 viab | PD-1 reverse act | U2OS ROS induce
Cc1ccc(Cn2c(C(=O)NCc3ccccc3)cc3sccc32)cc1 | · | · | -9
C=C1C(=O)O[C@@H]2C3=C(C)CC[C@]34O[C@@H](C[C@@H]4C)[C@H]12 | 114* | -13 | 6
C[C@H](CO)N1C[C@H](C)[C@@H](CN(C)C(=O)NC2CCCCC2)Oc2c(NC(=O)Nc3ccc(C(F)(F)F)cc3)cccc2C1=O | 85* | -2 | 0
Cc1cc2ccccc2n2c(SCC(=O)NCc3ccco3)nnc12 | 111* | 0 | 4
C[C@@H]1CN([C@H](C)CO)C(=O)c2cc(NC(=O)Cc3cn(C)c4ccccc34)ccc2O[C@H]1CN(C)Cc1ccc(Oc2ccccc2)cc1 | 34 | 2 | 24
C[C@@H]1CN([C@H](C)CO)C(=O)c2cccc(NC(=O)C3CCCCC3)c2O[C@H]1CN(C)Cc1ccc(C(F)(F)F)cc1 | 104* | -6 | 5
COc1cccc(Cc2nnc(-c3ccc(-c4cccs4)s3)o2)c1 | 9 | 0 | 30
COc1ccc(C(=O)CSc2nc3c([nH]2)c(=O)n(C)c(=O)n3C)cc1 | · | · | 1
C[C@@H]1CN([C@H](C)CO)C(=O)c2cc(NS(=O)(=O)c3ccccc3)ccc2O[C@H]1CN(C)Cc1ccc(C(=O)Nc2ccccc2N)cc1 | 48 | -3 | 3
C[C@@H]1CN([C@H](C)CO)C(=O)c2cccc(N(C)C)c2O[C@H]1CN(C)Cc1ccc(-c2ccccc2)cc1 | 86* | -8 | -1
O=C(CSc1nc2sc3c(c2c(=O)n1-c1ccccc1)CCCC3)Nc1ccccc1 | 29 | · | ·
Cn1c(SCC(=O)n2c3c(c4ccccc42)CCCC3)nnc1-c1ccccc1 | 5 | 1 | 5
Cc1cccc(OCCn2c(-c3cccc(C)c3)nc3ccccc32)c1 | · | · | 24
CC(=O)N(CCc1ccccc1)C1CC(=O)N(c2ccccc2)C1=O (centres undefined) | · | · | -3
COc1ccc(Br)cc1S(=O)(=O)N1CCN(Cc2ccc3c(c2)OCO3)CC1 | · | · | 11
C[C@H](CO)N1C[C@H](C)[C@H](CN(C)Cc2ccc(C(=O)Nc3ccccc3N)cc2)Oc2c(NC(=O)Nc3ccc4c(c3)OCO4)cccc2C1=O | ? | -2 | -4
O=C(NCc1ccccc1)C1CCCN(C(=O)N2CCOc3ccccc32)C1 (centres undefined) | · | · | -18
C[C@H]1CN([C@@H](C)CO)C(=O)Cc2cc(NC(=O)Nc3ccc4c(c3)OCO4)ccc2O[C@H]1CN(C)S(=O)(=O)c1ccc(Cl)cc1 | 127* | · | 23
CC(NC(=O)COc1ccccc1C(C)(C)C)c1ccccc1 (centres undefined) | 115* | 0 | 34
COc1ccc2oc(=O)c(-c3nnc(NCc4ccc5c(c4)OCO5)s3)cc2c1 | · | · | 2
Cc1[nH][nH]c(=O)c1C(c1ccncc1)C(C#N)C#N (centres undefined) | · | · | 6
O=C(CC1(O)C(=O)N(Cc2ccc(Cl)cc2)c2ccc(Cl)cc21)c1ccc2c(c1)OCCO2 (centres undefined) | 129* | -2 | 13
C[C@@H]1CN([C@H](C)CO)C(=O)c2cccc(NS(=O)(=O)c3ccc(Cl)cc3)c2O[C@H]1CN(C)Cc1ccc(Oc2ccccc2)cc1 | 50 | 5 | 15
O=C(/C=C/CCc1ccccc1)CCc1ccccc1 | 121* | -3 | 29
C=CCN(CC=C)C(=O)Cc1ccccc1OC | 31 | -2 | -12
SMILES | NOMO-1 viab | PD-1 reverse act | U2OS ROS induce
COc1ccc(CC(=O)Nc2cccc(-c3nc4cc5ccccc5cc4[nH]3)c2)cc1 | 135* | 0 | 35
COCc1nnc(NS(=O)(=O)c2ccc(OC)cc2)s1 | · | · | -9
O=C(C1=C[C@@H](c2ccc3c(c2)Cc2ccccc2-3)C[C@@H](OCc2ccc(CO)cc2)O1)N1CCN(Cc2ccc3c(c2)OCO3)CC1 | · | · | 29
O=C(Nc1ccccc1)C1CCN(S(=O)(=O)c2ccccc2)CC1 | · | · | -13
COc1ccc(NC(=O)Nc2cccc3c2O[C@@H](CN(C)Cc2ccc(Oc4ccccc4)cc2)[C@H](C)CN([C@H](C)CO)C3=O)cc1 | 24 | -1 | 17
C[C@@H]1CN([C@H](C)CO)C(=O)Cc2cc(NS(=O)(=O)c3ccc(F)cc3)ccc2O[C@@H]1CN(C)Cc1ccc(C(=O)Nc2ccccc2N)cc1 | 91* | -2 | 60
COc1ccc([N+](=O)[O-])cc1NC(=O)C1(c2ccc(OC)c(OC)c2)CCOCC1 | 14 | · | ·
CCCNC(=O)C1CCN(c2nn3c(=O)cc(C)nc3s2)CC1 | · | · | -8
C[C@@H]1CN([C@@H](C)CO)C(=O)c2cccc(NC(=O)Nc3ccc(F)cc3)c2O[C@@H]1CN(C)Cc1ccc(Cl)c(Cl)c1 | 93* | -5 | 23
O=C(CCc1nc2ncccc2c(=O)n1Cc1ccccc1Cl)N1CCN(c2ccccc2)CC1 | · | · | 0
CC(C)(C)SCCNc1nc(Oc2ccc(F)cc2)nc(Oc2ccc(F)cc2)n1 | · | · | -3
Cc1ccc(S(=O)(=O)Nc2ccc3c(c2)C(=O)N([C@H](C)CO)C[C@@H](C)[C@H](CN(C)Cc2ccc(Oc4ccccc4)cc2)O3)cc1 | 84* | -2 | 31
O=C(/C=C/Oc1ccc(Cl)cc1)c1ccc(Br)cc1 | 117* | -2 | ?
CCCOc1ccc(Br)cc1/C=C1\NC(=S)NC1=O | · | · | 4
COC(=O)c1ccccc1NC(=O)COc1ccc2ccccc2c1Br | 84* | -1 | 4
C[C@@H]1CN([C@H](C)CO)C(=O)Cc2cc(NC(=O)CCCCCC(=O)Nc3ccccc3N)ccc2O[C@H]1CN(C)Cc1ccc2c(c1)OCO2 | 49 | 0 | -5
Cc1ccc(C2CC(=O)n3nc(N)nc3N2)cc1 (centres undefined) | · | · | -5
C[C@H]1CN([C@@H](C)CO)C(=O)c2cccc(NC(=O)NC3CCCCC3)c2O[C@H]1CN(C)Cc1ccccc1 | 13 | 3 | 68
C[C@@H]1CN([C@@H](C)CO)C(=O)CCCn2nncc2CO[C@H]1CN(C)C(=O)c1ccc2ccn(C)c2c1 | · | · | 94*
CC1(C)CC(=O)C(C=NCc2ccco2)=C(O)C1 | · | · | 2
Cc1ccc(OCCNC(=O)c2ccc(C(C)(C)C)cc2)cc1 | · | · | 1
